“And” between values parts separate entries of the source, which are not always exact repeats. Identical values can stand only once. Inconclusive results are not listed. A call without a number means that no potency is given here. A structure can be active in one record and inactive in another. The source made the active and inactive calls. Calls come from the whole dose curve.
Experiment: qHTS assay to identify small molecule agonists of the progesterone receptor (PR) signaling pathway - cell viability counter screen (AID 1346799); note: nearly all actives have a fitted effect of over 45% in size
Conditions: PR-UAS-bla HEK293T viability, CellTiter-Glo luminescence, 16 h; series mostly up to 92.4 µM
Source text: National Center for Advancing Translational Sciences [NCATS]
NIH Chemical Genomics Center [NCGC]
U.S. Environmental Protection Agency [EPA]
National Institutes of Environmental Health Sciences [NIEHS]
National Toxicology Program [NTP]
U.S. Food and Drug Administration [FDA]
Progesterone receptor (PR), a nuclear hormone receptor, plays an important role in development, metabolic homeostasis and reproduction. It is activated by the steroid hormone progesterone. Endocrine disrupting chemicals (EDCs) and their interactions with steroid hormone receptors like PR causes disruption of normal endocrine function. To identify the compounds that stimulate PR signaling, a PR-UAS-bla GripTite cell line i.e. PR-UAS-bla HEK293T (Invitrogen, Carlsbad, CA, USA) containing a beta-lactamase reporter gene under the control of an UAS response element was used to screen Tox21 10K compound library. The cytotoxicity of the Tox21 compound library against the PR-bla cell line was tested in parallel by measuring the cell viability using CellTiter-Glo assay in the same wells.
Tox21 Assay Protocol Summary:
PR-UAS-bla HEK293T cells were dispensed at 3,000 cells/5 uL of assay medium containing 2% charcoal stripped FBS per well into black wall/clear-bottom 1536-well plates using a Multidrop Combi (ThermoFisher Scientific, Waltham, MA) dispenser. After the assay plates were incubated at a 37C and 5% CO2 for 6 hr, 23 nL of compounds dissolved in DMSO, positive controls or DMSO only was transferred to the assay plate by a Pintool station (Kalypsys, San Diego, CA). The plates were incubated at 37C and 5% CO2 for 16 hr. Then 1 uL of LiveBLAzer B/G FRET substrate was added using a Flying Reagent Dispenser (FRD, Aurora Discovery, San Diego, CA), the plates were incubated at room temperature for 2 hours, and fluorescence intensity was measured by an Envision plate reader (PerkinElmer, Shelton, CT). For cell viability readout that measures cytotoxicity, 4 uL/well of CellTiter-Glo reagent was added into the assay plates using a FRD. After 30 min incubation at room temperature, the luminescence intensity in the plates was measured using a ViewLux (PerkinElmer) plate reader.
For O=[N+]([O-])c1cc(C(F)(F)F)ccc1Cl, the Potency was “inactive”.
For OCC(CO)(CO)CO, the Potency was “inactive”.
For COC(=O)/C=C\C(=O)OC, the Potency was “inactive”.
With O=C1O[C@H]([C@H](O)CO)C(O)=C1O the Potency was “inactive”.
With CC(C)c1ccc(C(C)C)cc1 the Potency was “inactive”.
In the case of CC1(C)C(=O)N(Cl)C(=O)N1Cl, the Potency was “inactive”.
For CC/C(C)=N/O, the Potency was “inactive”.
In the case of CC(=O)OCCC(C)C, the Potency was “inactive”.
In the case of OC1CCCCC1, the Potency was “inactive”.
With Brc1ccc(Oc2ccc(Br)cc2)cc1 the Potency was “inactive”.
In the case of OCCOCCOCCOCCOCCO, the Potency was “inactive”.
With COc1ccc(N)c(OC)c1 the Potency was “inactive”.
In the case of CC1(C)[C@@H](O[C@H]2O[C@H](C(=O)O)[C@@H](O)[C@H](O)[C@H]2O[C@@H]2O[C@H](C(=O)O)[C@@H](O)[C@H](O)[C@H]2O)CC[C@]2(C)[C@H]3C(=O)C=C4[C@@H]5C[C@@](C)(C(=O)O)CC[C@]5(C)CC[C@@]4(C)[C@]3(C)CC[C@@H]12, the Potency was “inactive”.
In the case of CN1CCCC1=O, the Potency was “inactive”.
For O=c1n(CCCN2CCN(c3cccc(Cl)c3)CC2)nc2ccccn12, the Potency was “inactive”.
In the case of COc1ccccc1[N+](=O)[O-], the Potency was “inactive”.
With C=C1C[C@]23C[C@@]1(O)CC[C@H]2[C@@]12C=C[C@H](O)[C@@](C)(C(=O)O1)[C@H]2[C@@H]3C(=O)O the Potency was “inactive”.
For C[Si](C)(C)N[Si](C)(C)C, the Potency was “inactive”.
For CC(CN1c2ccccc2Sc2ccccc21)N(C)C (stereo not given), the Potency was 69.3 µM (active) and 30.6 µM (active) and inactive.
In the case of CCCN(CCC)C(=O)SCC, the Potency was “inactive”.
For CC(=O)OCc1ccc2c(c1)OCO2, the Potency was “inactive”.
In the case of O=c1c(O)c(-c2ccc(O)c(O)c2)oc2cc(O)cc(O)c12, the Potency was “inactive”.
For CC(O)CNCC(C)O (stereo not given), the Potency was “inactive”.
With CC[N+](CC)(CC(=O)Nc1c(C)cccc1C)Cc1ccccc1 the Potency was “inactive”.
For Nc1nc(N)c2nc(-c3ccccc3)c(N)nc2n1, the Potency was “inactive”.
With C=CC(C)(C)C the Potency was “inactive”.
With NC(=O)NC(N)=O the Potency was “inactive”.
In the case of O=C1C(N(CO)C(=O)NCO)N(CO)C(=O)N1CO (stereo not given), the Potency was “inactive”.
In the case of OC[C@H]1O[C@@H](Oc2ccc(O)cc2)[C@H](O)[C@@H](O)[C@@H]1O, the Potency was “inactive”.
For N[C@@H](Cc1cc(I)c(Oc2ccc(O)c(I)c2)c(I)c1)C(=O)O, the Potency was “inactive”.
In the case of CCc1cccc(O)c1, the Potency was “inactive”.
For C=C(CC(=O)O)C(=O)O, the Potency was “inactive”.
With CCCCCCCCCCCCCC(=O)O the Potency was “inactive”.
With Clc1cccc(Cl)c1NC1=NCCN1 the Potency was “inactive”.
With Cc1cccc(C)c1[N+](=O)[O-] the Potency was “inactive”.
For C1CCCNCC1, the Potency was “inactive”.
For Cc1ccc(C(C)C)cc1, the Potency was “inactive”.
In the case of CCCCC(=O)O, the Potency was “inactive”.
With CC(COCC(C)OC(=O)c1ccccc1)OC(=O)c1ccccc1 (stereo not given) the Potency was “inactive”.
In the case of CC/C=C(\C(=O)N[C@@H]1C(=O)N2C(C(=O)OCOC(=O)C(C)(C)C)=C(COC(N)=O)CS[C@H]12)c1csc(N)n1, the Potency was “inactive”.
Potency is the fitted concentration of half-maximal effect.
